Data reported in PubChem BioAssay (NCATS).
Where “and” joins values, the source holds several entries; their conditions need not be identical. Equal entries are not always repeated. Inconclusive results are not listed. A call without a number means that no potency is given here. Calls of active or inactive are those of the source. Unless noted, calls follow the shape of the dose curve; as a rule, active = well fitted curve in the direction sought with a large enough effect; inconclusive = small, poorly fitted or top-dose-only effect, or another doubt; inactive = no such curve, though single readings can be large; an effect the other way counts as inactive or inconclusive.

Columns and labels:
[1] = target: Glucocorticoid receptor (Homo sapiens) (UniProt P04150); experiment: qHTS assay for small molecule antagonists of glucocorticoid receptor signaling (AID 588533; active = well fitted inhibition curve with a large enough effect in the signal ratio, with a control signal flat, not every such curve was filed as active; the % refers to the signal ratio;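 also: cells stimulated with 2 nM dexamethasone as agonist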)
Outline: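 Antagonist-mode qHTS: compound titrations added to GRE-bla HeLa cells, then dexamethasone 2 nM final; 18 h, 37 C. CCF4 FRET fluorescence normalized to dexamethasone and DMSO; IC50 from Hill fit.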

[2] = target: Thyroid hormone receptor beta (Homo sapiens) (UniProt P10828); experiment: qHTS assay for small molecule agonists of thyroid hormone receptor beta signaling (AID 588545; calls by dose curve)
Outline: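 TR-UAS-bla-GripTite HEK 293 cells in medium with 2% charcoal/dextran FBS, 0.1 mM NEAA and 1 mM sodium pyruvate were treated with titrated compounds for 18 hrs at 37 C. Beta-lactamase reporter was read with CCF4 dye (ex 405, em 460/530 nm); EC50 from Hill fits.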

[3] = target: Glutaminase kidney isoform, mitochondrial (Homo sapiens) (UniProt O94925); experiment: qHTS for Inhibitors of Glutaminase (GLS): LOPAC Validation (AID 624146);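 also: glutamate product detected by oxidase and peroxidase coupled Amplex red fluorescence gain; series mostly up to about 46 µM; nearly all actives have a fitted effect of over 60% in size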
Outline: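 Read-out is an Amplex red fluorescence increase coupled through glutamate oxidase and HRP, measured before and after 30 min room-temperature incubation. hKGA is in 45 mM KH2PO4 (pH 8.2) with 0.02% Tween-20; glutamine added as 1mM solution.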

[4] = qHTS of Trypanosoma Brucei Inhibitors: LOPAC Validation (AID 624147)
Outline: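 Assay buffer: 50 mM TEA pH 7.2, 100 mM KCl, 10 mM MgCl2, 0.05% BSA, 0.01% Tween-20. Pyruvate kinase from T. brucei plus substrate met compound, then ADP (130 uM final). Luminescence was read post 45 min RT.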

[5] = target: Glucagon-like peptide 1 receptor (Homo sapiens) (UniProt P43220); experiment: qHTS of GLP-1 Receptor Agonists: LOPAC Validation (AID 624148);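 also: higher luminescence signal means agonism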
Outline: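 HEK293 cells stably co-expressing a cAMP-responsive luciferase reporter and a hypersensitive GLP-1R were plated 12 h at 37 °C and exposed to compounds for 4-6 hr at 37 °C, 5% CO2. Luminescence was read 12 min after adding detection reagent.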

[6] = qHTS assay for small molecule antagonists of peroxisome proliferator-activated receptor delta signaling (AID 588535); settings: HEK293T PPARd-UAS-bla, beta-lactamase FRET ratio, 18 h; 460 nm channel;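 also: cells co-treated with a PPAR-delta agonist as stimulator during compound exposure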
Outline: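 Compounds tested in titration on PPAR-delta-UAS-bla HEK293T cells grown in charcoal/dextran-stripped serum (2%); beta-lactamase activity read via CCF4 emission at 460 and 530 nm.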

[7] = target: Vitamin D3 receptor (Homo sapiens) (UniProt P11473); experiment: qHTS assay for small molecule antagonists of vitamin D receptor signaling (AID 588541; calls by dose curve;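 also: receptor activated by calcitriol during compound treatment; series mostly up to about 77 µM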)
Outline: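 VDR-UAS-bla HEK293T cells (2000/well, 2% charcoal-stripped FBS) were treated with titrated compounds plus 1-alpha,25-dihydroxyvitamin D3 (50 nM or 3 nM final) for 16 h at 37 C. CCF4 beta-lactamase fluorescence was read; Hill fits gave IC50.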

[8] = target: Vitamin D3 receptor (Homo sapiens) (UniProt P11473); experiment: qHTS assay for small molecule agonists of vitamin D receptor signaling (AID 588543; calls by dose curve)
Outline: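 β-lactamase reporter, VDR-UAS-bla HEK293T, agonist mode. Cells plated 5 h at 37 °C, compound titration 16 h at 37 °C, CCF4 dye 2 h RT, ratio 460/530 nm. Hill fit → EC50, efficacy vs 50 nM 1α,25-(OH)2D3.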

[9] = qHTS assay for small molecule antagonists of retinoid X receptor alpha signaling (AID 588546; active = well fitted inhibition curve with a large enough effect in the signal ratio, with a control signal flat, not every such curve was filed as active; the % refers to the signal ratio;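 also: cells stimulated with 9-cis-retinoic acid as agonist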); settings: HEK293T RXRa-UAS-bla, beta-lactamase ratio, antagonist mode; measured here: W530 green channel, cytotoxicity proxy
Outline: (§1)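 Beta-lactamase reporter inhibition, read as CCF4 fluorescence ratio (ex 405, em 460/530 nm) after 2 h at RT. HEK293T UAS-bla cells, 2500/well, were stimulated with 9-cis-RA at 500 or 100 nM final alongside test compound for 18 h at 37 C.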

[10] = target: Retinoic acid receptor RXR-alpha (Homo sapiens) (UniProt P19793); experiment: as above; settings: HEK293T RXRa-UAS-bla, beta-lactamase ratio, antagonist mode
Outline: as §1

[11] = target: Thyroid hormone receptor beta (Homo sapiens) (UniProt P10828); experiment: qHTS assay for small molecule antagonists of thyroid hormone receptor beta signaling (AID 588547; active = well fitted inhibition curve with a large enough effect in the signal ratio, with a control signal flat, not every such curve was filed as active; the % refers to the signal ratio;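 also: cells stimulated with 0.4 nM T3 agonist during compound exposure; series mostly up to about 77 µM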); settings: TR-UAS-bla HEK293, beta-lactamase ratio, antagonist mode, 18 h
Outline: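 TR-UAS-bla GripTite HEK293 cells in 2% charcoal/dextran FBS medium were preincubated 4 h at 37 C, given compound (0.59 nM to 92 uM) plus 0.4 nM T3 (final) for 18 h, then CCF4 for 2 h at RT; Hill fit gave IC50.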

[12] = target: Voltage-gated inwardly rectifying potassium channel KCNH2 (Homo sapiens) (UniProt Q12809); experiment: qHTS Assay for Small Molecule Inhibitors of the Human hERG Channel Activity (AID 588834);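 also: lower thallium flux fluorescence means stronger hERG block; nearly all actives have a fitted effect of over 50% in size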; also: potency is read from the fitted curve at half-maximal effect
Outline: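 Thallium-flux (FluxOR) read-out on FDSS: fluorescence read 10 s before and 2 min after stimulation buffer. hERG-BacMam-transduced U2OS cells, compound exposure about 10 min. AC50 by standard Hill equation.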

[13] = target: Luciferin 4-monooxygenase (Photinus pyralis) (UniProt P08659); experiment: Biochemical firefly luciferase enzyme assay for NPC (AID 624030); also: nearly all actives have a fitted effect of over 70% in size; also: potency is read from the fitted curve at half-maximal effect
Outline: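 Counter-screen for direct inhibition of the luciferase enzyme by approved-drug library compounds, run at 10 nM enzyme in 50 mM Tris acetate (final). Luminescence was read within 5 min of enzyme-buffer addition and normalized to PTC124 versus DMSO (0%).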

[14] = S16 Schwann cell viability assay (CellTiter-Glo assay) (AID 624031);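 also: native untransfected S16 rat Schwann cells; cellular ATP luminescence as a viability measure; series mostly up to about 58 µM; nearly all actives have a fitted effect of over 70% in size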
Outline: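 Concentration-effect curves come from CellTiter-Glo luminescence of S16 rat Schwann cells after 24 h compound exposure. Each reading was normalized to DMSO wells (0%) and wells without cells, and curves were ranked by r2 and response magnitude.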

[15] = S16 Schwann cell PMP22 intronic element beta-lactamase assay (AID 624044; calls by dose curve; also: nearly all actives have a fitted effect of over 15% in size)
Outline: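 Beta-lactamase reporter under a PMP22 intronic regulatory element in stable S16 rat Schwann cells; 24 h compound exposure. 460 nm blue signal normalized between DMSO (0%) and potassium clavulanate, with 535 nm FRET tracking viability; curves classed by r2 and response.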

[16] = target: Peroxisome proliferator-activated receptor gamma (Homo sapiens) (UniProt P37231); experiment: qHTS assay for small molecule agonists of peroxisome proliferator-activated receptor gamma signaling (AID 588536; active = well fitted curve in the direction sought with a large enough effect in the signal ratio, with a control signal flat, not every such curve was filed as active; the % refers to the signal ratio)
Outline: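 Compound treatment: 16 h, 37 C, HEK293 GeneBLAzer cells. Detection: CCF4, 2 h RT. Values: Hill-fit EC50, efficacy as % of 2 uM rosiglitazone.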

[17] = target: Peroxisome proliferator-activated receptor gamma (Homo sapiens) (UniProt P37231); experiment: qHTS assay for small molecule antagonists of peroxisome proliferator-activated receptor gamma signaling (AID 588537; active = well fitted inhibition curve with a large enough effect in the signal ratio, with a control signal flat, not every such curve was filed as active; the % refers to the signal ratio;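 also: reporter cells co-stimulated with 50 nM rosiglitazone agonist during compound treatment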)
Outline: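 HEK293 cells, PPAR-gamma-UAS-bla, 3000/well. Pre-incubation 6-6.5 h, 37 C. Compound titration with rosiglitazone 50 nM final, 16 h. CCF4 dye, 2 h RT, dual-emission fluorescence.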

[18] = qHTS assay for small molecule agonists of retinoid X receptor alpha signaling (AID 588544; calls by dose curve); settings: HEK293T RXRa-UAS-bla, beta-lactamase reporter, 18 h; 530 nm emission
[19] = target: Retinoic acid receptor RXR-alpha (Homo sapiens) (UniProt P19793); experiment: as above
[20] = S16 Schwann cell PMP22 intronic element firefly luciferase assay (AID 624032); also: series mostly up to about 58 µM; nearly all actives have a fitted effect of over 30% in size
Outline: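 Rat S16 Schwann cells stably carrying a PMP22 intronic element-driven Fluc reporter were seeded overnight, then exposed to compounds for 24 h at 37 °C. Luminescence was normalized to PTC124 (positive control) and DMSO (0% activity).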

Glucagon-like peptide 1 receptor (Homo sapiens), sequence (P43220 whole entry, looked up): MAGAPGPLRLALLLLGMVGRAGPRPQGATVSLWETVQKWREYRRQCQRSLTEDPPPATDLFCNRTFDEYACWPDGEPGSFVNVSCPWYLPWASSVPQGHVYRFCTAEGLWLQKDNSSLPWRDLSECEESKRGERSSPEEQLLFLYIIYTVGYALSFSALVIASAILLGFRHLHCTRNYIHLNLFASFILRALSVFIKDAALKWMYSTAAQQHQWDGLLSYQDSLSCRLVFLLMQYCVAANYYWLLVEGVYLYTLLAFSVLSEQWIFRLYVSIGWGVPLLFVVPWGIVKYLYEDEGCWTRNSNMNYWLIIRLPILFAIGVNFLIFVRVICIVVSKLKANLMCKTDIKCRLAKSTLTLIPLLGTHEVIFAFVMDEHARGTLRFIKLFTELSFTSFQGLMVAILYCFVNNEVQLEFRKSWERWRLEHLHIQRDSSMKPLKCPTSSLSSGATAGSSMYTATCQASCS
Glutaminase kidney isoform, mitochondrial (Homo sapiens), sequence (O94925 whole entry, looked up, canonical isoform): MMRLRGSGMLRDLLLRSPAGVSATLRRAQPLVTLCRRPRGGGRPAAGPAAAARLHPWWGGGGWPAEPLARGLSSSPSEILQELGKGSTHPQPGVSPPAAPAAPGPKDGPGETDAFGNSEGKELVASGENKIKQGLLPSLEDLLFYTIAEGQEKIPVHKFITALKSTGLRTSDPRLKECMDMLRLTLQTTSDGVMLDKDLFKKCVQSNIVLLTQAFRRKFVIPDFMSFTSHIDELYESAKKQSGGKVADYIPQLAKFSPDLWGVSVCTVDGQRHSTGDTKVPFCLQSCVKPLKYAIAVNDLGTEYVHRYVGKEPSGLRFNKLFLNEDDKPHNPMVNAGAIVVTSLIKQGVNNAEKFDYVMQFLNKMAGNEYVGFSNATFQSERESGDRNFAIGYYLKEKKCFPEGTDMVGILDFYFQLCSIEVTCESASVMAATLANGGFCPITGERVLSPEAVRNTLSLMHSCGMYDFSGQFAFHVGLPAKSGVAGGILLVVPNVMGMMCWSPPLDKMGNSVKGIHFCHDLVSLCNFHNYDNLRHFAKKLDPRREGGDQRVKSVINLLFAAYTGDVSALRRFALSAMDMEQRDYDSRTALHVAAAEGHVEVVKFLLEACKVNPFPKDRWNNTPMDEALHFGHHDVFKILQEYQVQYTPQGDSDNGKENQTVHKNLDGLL
Peroxisome proliferator-activated receptor gamma (Homo sapiens), sequence (P37231 whole entry, looked up): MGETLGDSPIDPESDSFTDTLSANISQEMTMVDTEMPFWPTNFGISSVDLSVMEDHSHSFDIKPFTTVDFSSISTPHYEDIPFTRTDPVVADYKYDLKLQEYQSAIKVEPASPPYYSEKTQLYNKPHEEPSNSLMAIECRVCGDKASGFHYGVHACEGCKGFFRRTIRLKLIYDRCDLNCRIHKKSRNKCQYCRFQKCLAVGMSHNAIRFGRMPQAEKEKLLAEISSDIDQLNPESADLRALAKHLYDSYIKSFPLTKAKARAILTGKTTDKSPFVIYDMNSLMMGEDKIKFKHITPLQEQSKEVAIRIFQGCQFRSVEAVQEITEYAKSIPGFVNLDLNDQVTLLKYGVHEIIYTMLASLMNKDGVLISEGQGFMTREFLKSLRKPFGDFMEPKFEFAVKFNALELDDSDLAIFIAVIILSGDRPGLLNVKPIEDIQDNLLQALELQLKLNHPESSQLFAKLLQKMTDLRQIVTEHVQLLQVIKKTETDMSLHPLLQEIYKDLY
Voltage-gated inwardly rectifying potassium channel KCNH2 (Homo sapiens), sequence (Q12809 whole entry, looked up): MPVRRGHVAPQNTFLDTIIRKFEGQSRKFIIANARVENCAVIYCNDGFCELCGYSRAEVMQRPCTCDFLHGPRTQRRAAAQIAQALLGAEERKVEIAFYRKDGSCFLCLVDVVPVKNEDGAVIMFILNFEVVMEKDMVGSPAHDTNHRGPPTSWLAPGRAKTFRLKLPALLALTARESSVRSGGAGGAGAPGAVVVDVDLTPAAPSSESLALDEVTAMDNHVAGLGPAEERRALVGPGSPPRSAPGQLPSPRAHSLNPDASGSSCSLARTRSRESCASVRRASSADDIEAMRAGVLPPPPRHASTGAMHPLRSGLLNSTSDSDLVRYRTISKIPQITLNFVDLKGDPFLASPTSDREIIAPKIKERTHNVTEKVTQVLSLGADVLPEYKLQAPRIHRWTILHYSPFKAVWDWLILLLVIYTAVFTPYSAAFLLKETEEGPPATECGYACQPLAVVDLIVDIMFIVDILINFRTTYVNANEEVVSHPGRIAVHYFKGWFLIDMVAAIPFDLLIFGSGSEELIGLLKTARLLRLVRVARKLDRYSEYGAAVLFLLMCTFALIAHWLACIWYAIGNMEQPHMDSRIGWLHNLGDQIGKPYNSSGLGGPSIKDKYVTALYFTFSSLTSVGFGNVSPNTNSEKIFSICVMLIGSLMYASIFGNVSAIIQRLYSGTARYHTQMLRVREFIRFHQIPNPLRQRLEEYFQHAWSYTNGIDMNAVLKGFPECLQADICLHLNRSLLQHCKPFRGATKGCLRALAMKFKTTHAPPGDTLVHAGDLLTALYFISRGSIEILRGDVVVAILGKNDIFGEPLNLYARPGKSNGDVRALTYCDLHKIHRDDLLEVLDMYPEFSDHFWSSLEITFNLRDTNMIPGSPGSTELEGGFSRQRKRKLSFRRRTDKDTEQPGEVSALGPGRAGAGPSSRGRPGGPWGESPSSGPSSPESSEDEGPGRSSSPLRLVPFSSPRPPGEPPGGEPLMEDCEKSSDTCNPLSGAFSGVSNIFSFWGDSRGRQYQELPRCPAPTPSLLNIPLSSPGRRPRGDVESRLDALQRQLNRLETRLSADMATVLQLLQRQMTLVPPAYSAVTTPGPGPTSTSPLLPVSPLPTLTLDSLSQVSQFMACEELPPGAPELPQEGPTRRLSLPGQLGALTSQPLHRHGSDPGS
Thyroid hormone receptor beta (Homo sapiens), sequence (P10828 whole entry, looked up): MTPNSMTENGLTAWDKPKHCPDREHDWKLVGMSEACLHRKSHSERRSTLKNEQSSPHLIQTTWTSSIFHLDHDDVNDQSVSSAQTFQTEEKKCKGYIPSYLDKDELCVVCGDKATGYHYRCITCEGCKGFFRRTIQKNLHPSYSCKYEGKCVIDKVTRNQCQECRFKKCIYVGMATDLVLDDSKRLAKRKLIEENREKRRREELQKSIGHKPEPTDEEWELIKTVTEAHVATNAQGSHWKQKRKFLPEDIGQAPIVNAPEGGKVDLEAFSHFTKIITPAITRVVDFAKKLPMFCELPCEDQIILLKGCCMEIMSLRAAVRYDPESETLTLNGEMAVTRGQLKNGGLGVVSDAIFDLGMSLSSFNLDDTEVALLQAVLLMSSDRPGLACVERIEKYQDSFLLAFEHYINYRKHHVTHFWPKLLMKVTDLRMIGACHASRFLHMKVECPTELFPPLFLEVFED
Luciferin 4-monooxygenase (Photinus pyralis), sequence (P08659 whole entry, looked up): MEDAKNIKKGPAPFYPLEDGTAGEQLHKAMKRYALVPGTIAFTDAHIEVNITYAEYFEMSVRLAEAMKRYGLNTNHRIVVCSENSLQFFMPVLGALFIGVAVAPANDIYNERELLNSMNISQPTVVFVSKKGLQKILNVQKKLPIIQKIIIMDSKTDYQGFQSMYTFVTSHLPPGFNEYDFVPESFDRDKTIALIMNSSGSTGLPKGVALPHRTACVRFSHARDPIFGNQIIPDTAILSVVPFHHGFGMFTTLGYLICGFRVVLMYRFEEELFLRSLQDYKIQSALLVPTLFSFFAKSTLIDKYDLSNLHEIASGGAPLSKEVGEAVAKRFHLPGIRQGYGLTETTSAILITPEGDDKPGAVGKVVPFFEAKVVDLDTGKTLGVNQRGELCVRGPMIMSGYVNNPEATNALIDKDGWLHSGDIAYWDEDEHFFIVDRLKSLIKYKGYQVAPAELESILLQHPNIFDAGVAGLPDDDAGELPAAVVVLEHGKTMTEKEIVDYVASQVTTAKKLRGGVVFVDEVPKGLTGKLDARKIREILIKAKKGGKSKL
Retinoic acid receptor RXR-alpha (Homo sapiens), sequence (P19793 whole entry, looked up): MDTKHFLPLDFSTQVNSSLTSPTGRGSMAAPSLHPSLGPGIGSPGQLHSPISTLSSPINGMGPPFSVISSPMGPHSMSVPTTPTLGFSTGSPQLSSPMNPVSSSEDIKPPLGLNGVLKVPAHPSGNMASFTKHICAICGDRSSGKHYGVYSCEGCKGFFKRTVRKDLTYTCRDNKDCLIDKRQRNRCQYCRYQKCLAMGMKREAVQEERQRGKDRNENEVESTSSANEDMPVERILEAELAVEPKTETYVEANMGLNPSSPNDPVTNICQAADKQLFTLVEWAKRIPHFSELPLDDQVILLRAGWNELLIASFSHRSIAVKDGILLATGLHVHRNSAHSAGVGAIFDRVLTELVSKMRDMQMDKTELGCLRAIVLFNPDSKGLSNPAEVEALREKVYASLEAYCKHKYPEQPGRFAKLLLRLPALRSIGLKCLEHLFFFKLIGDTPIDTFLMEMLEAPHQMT
Vitamin D3 receptor (Homo sapiens), sequence (P11473 whole entry, looked up): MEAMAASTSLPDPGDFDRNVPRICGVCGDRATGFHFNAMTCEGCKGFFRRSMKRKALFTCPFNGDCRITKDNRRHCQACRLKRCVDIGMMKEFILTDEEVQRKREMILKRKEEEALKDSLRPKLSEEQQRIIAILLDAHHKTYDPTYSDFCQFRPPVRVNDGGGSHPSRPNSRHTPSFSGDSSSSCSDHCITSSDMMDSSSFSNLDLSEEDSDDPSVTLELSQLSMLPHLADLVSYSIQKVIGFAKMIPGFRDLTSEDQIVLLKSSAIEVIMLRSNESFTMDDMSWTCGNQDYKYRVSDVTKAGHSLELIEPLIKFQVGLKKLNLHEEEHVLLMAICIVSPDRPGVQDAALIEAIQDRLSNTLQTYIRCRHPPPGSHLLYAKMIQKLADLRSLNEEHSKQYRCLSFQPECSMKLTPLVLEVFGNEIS

Structure (SMILES): CC(=O)N1CCN(c2ccc(OC[C@H]3CO[C@](Cn4ccnc4)(c4ccc(Cl)cc4Cl)O3)cc2)CC1
- outcome [1]: inactive
- outcome [2]: inactive
- Potency [3]: inactive
- Potency [4]: inactive
- outcome [5]: inactive

Structure (SMILES): CCCCC(CC)COC(=O)C(C#N)=C(c1ccccc1)c1ccccc1 (configuration not stated)
- max response [6]: -3.97%
- outcome [7]: inactive
- outcome [8]: inactive
- max response [9]: -18.7%
- max response [10]: -7.69% (inactive)
- activity change % (negative = inhibition) [11]: -9.58% (inactive)
- Potency [12]: inactive
- Potency [13]: inactive
- Potency [14]: inactive
- Potency [15]: inactive

Structure (SMILES): CC1Cc2ccccc2N1NC(=O)c1ccc(Cl)c(S(N)(=O)=O)c1 (configuration not stated)
- Potency [12]: inactive
- Potency [13]: inactive

Structure (SMILES): CCCc1cc(=O)[nH]c(=S)[nH]1
- max response [6]: 15.2% and -59%
- outcome [16]: inactive
- Potency [17]: inactive
- max response [18]: 3.33% and 11.8%
- outcome [19]: inactive
- outcome [2]: inactive
- max response [9]: 2.58% and 1.92%
- max response [10]: 3.88% (inactive) and 3.79% (inactive)
- activity change % (negative = inhibition) [11]: 8.46% (inactive)
- Potency [12]: inactive
- Potency [13]: inactive
- Potency [14]: inactive
- Potency [20]: inactive

Structure (SMILES): C[C@@H](N)C1CCC(C(=O)Nc2ccncc2)CC1 (some centres not stated)
- Potency [3]: inactive
- Potency [4]: inactive
- outcome [5]: inactive

Structure (SMILES): CC(C)Oc1ccc2c(=O)c(-c3ccccc3)coc2c1
- Potency [13]: 2030 nM (active)

Structure (SMILES): C=CCc1cc(OC)c(O)c(C(=O)NCCO)c1
- Potency [13]: inactive
- Potency [14]: inactive
- Potency [20]: inactive

Structure (SMILES): O=C(CCc1ccc(O)cc1)c1c(O)cc(O)cc1O
- Potency [4]: inactive
- outcome [5]: inactive

Structure (SMILES): COC(=O)N[C@H](C(=O)N[C@@H](Cc1ccccc1)[C@@H](O)CN(Cc1ccc(-c2ccccn2)cc1)NC(=O)[C@@H](NC(=O)OC)C(C)(C)C)C(C)(C)C
- Potency [13]: inactive

Structure (SMILES): Oc1ccc2ccccc2c1SSc1c(O)ccc2ccccc12
- outcome [5]: inactive

Structure (SMILES): Cc1nc2n(c(=O)c1CCN1CCC(c3noc4cc(F)ccc34)CC1)CCCC2
- Potency [13]: inactive
- Potency [14]: inactive
- Potency [15]: inactive

Structure (SMILES): CC1(C)C(=O)N(CCN2CCC(C(=O)c3ccc(F)cc3)CC2)c2ccccc21
- Potency [12]: 891 nM (active)
- Potency [4]: inactive
- outcome [5]: inactive

Structure (SMILES): COc1ccc2cc([C@H](C)C(=O)O)ccc2c1
- Potency [13]: inactive
- Potency [14]: inactive
- Potency [20]: inactive
- Potency [3]: inactive
- Potency [4]: inactive
- outcome [5]: inactive

Structure (SMILES): COc1cc(Nc2c(C#N)cnc3cc(OCCCN4CCN(C)CC4)c(OC)cc23)c(Cl)cc1Cl
- Potency [13]: inactive

Structure (SMILES): COc1cc2nc(N3CCN(C(=O)C4CCCO4)CC3)nc(N)c2cc1OC (configuration not stated)
- Potency [3]: inactive
- Potency [4]: inactive
- outcome [5]: inactive

Structure (SMILES): CN(C)CCc1c[nH]c2ccc(Cn3cncn3)cc12
- Potency [13]: inactive
- Potency [14]: inactive
- Potency [20]: inactive

Structure (SMILES): CC(C)[N+]1(C)[C@@H]2CC[C@H]1CC(OC(=O)C(CO)c1ccccc1)C2 (some centres not stated)
- Potency [13]: inactive

Structure (SMILES): COc1cc2c(N3CCN(C(=O)Nc4ccc(OC(C)C)cc4)CC3)ncnc2cc1OCCCN1CCCCC1
- Potency [13]: inactive

Structure (SMILES): Cc1ccc(Nc2nccc(N(C)c3ccc4c(C)n(C)nc4c3)n2)cc1S(N)(=O)=O
- Potency [13]: inactive

Structure (SMILES): O=c1c(O)c(-c2cc(O)c(O)c(O)c2)oc2cc(O)cc(O)c12
- Potency [12]: inactive
- outcome [5]: inactive

Structure (SMILES): Cn1c(NCCN(CCO)CCCc2ccc([N+](=O)[O-])cc2)cc(=O)n(C)c1=O
- Potency [13]: inactive
- Potency [14]: inactive
- Potency [20]: inactive

Structure (SMILES): Cc1cccc(C)c1OCC(=O)N[C@@H](Cc1ccccc1)[C@@H](O)C[C@H](Cc1ccccc1)NC(=O)[C@H](C(C)C)N1CCCNC1=O
- Potency [13]: inactive

Structure (SMILES): c1cnc2cc3c(cc2n1)C1CNCC3C1
- Potency [13]: inactive

Structure (SMILES): Cc1nccn1CC1CCc2c(c3ccccc3n2C)C1=O (configuration not stated)
- Potency [13]: inactive

Structure (SMILES): NC(=O)Cc1cccc(C(=O)c2ccccc2)c1N
- Potency [13]: inactive
